Reference: PubChem BioAssay (NCI)
Compounds without any hit were thinned out: in the full panel of roughly 79,000, 15% have a hit. Calls of active or inactive are those of the source. No stated cut-off is given here; in the data, active means growth inhibition above about 70%; inactive means the rest.

Legend:
[1] = NCI Yeast Anticancer Drug Screen. Data for the rad52 strain (AID 147);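 further: 0% = growth of vehicle-treated control cultures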; conditions: S. cerevisiae rad52 mutant growth inhibition, active compounds read high
Outline: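 The repair-mutant yeast strain was incubated with compounds, then growth was read and inhibition derived relative to vehicle.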

[2] = NCI Yeast Anticancer Drug Screen. Data for the wt1 strain (AID 149);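 further: 0% = growth of vehicle-treated wt1 cultures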; conditions: S. cerevisiae wt1 strain (SPY 50644) growth inhibition, active compounds read high
Outline: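 Yeast wt1 strain exposed to compounds; growth inhibition measured relative to vehicle-treated controls.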

[3] = NCI Yeast Anticancer Drug Screen. Data for the rad50EPP+ strain (AID 151);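 further: 0% = growth of vehicle-treated control cultures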; conditions: S. cerevisiae rad50 mutant strain, active compounds read high
Outline: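 Vehicle-normalised growth inhibition; rad50EPP+ yeast strain, altered in DNA damage repair, compound-treated.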

[4] = NCI Yeast Anticancer Drug Screen. Data for the rad50 strain (AID 155);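 further: 0% = growth of vehicle-only cultures of the same strain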; conditions: S. cerevisiae rad50 strain growth inhibition, active compounds read high
Outline: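 Yeast carrying a defined DNA repair defect were exposed to test compounds, and growth was compared with vehicle-treated controls to give percent inhibition.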

[5] = NCI Yeast Anticancer Drug Screen. Data for the mec2-1 strain (AID 157); conditions: S. cerevisiae mec2-1 strain, active compounds read high
Outline: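 Mutant yeast (mec2-1) grown with compound; growth inhibition relative to vehicle control reported.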

[6] = NCI Yeast Anticancer Drug Screen. Data for the rad14 strain (AID 159);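 further: 0% = growth of vehicle-treated control cultures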; conditions: S. cerevisiae rad14 strain growth inhibition, active compounds read high
Outline: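 Yeast cells carrying a defined DNA-repair defect were exposed to compounds, and growth inhibition was calculated relative to vehicle-treated control cultures.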

[7] = NCI Yeast Anticancer Drug Screen. Data for the sgs1 mgt1 strain (AID 161);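 further: 0% = growth of cultures given vehicle only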; conditions: S. cerevisiae sgs1 mgt1 strain, active compounds read high
Outline: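 Percent growth inhibition was derived by comparing compound-exposed mutant yeast with vehicle-exposed cultures. The strain carries alterations in DNA damage repair.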

[8] = NCI Yeast Anticancer Drug Screen. Data for the CLN2oe strain (AID 163);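 further: 0% = growth of vehicle-only control cultures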; conditions: S. cerevisiae CLN2oe strain, active compounds read high
Outline: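 Compounds are applied to yeast harbouring a defined cell-cycle control change; reduced growth compared with vehicle-treated controls gives the value.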

[9] = NCI Yeast Anticancer Drug Screen. Data for the bub3 strain (AID 167); conditions: S. cerevisiae bub3 mutant strain, active compounds read high
Outline: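 Compounds were applied to a genetically altered yeast strain carrying a cell-cycle control defect. Growth inhibition was scored against vehicle-treated controls.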

[10] = NCI Yeast Anticancer Drug Screen. Data for the wt2 strain (AID 169);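 further: 0% = growth of vehicle-treated yeast cultures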; conditions: S. cerevisiae wt2 strain growth inhibition, active compounds read high
Outline: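 Against vehicle-treated controls, the growth of yeast exposed to each compound was compared, and the inhibition was recorded.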

[11] = NCI Yeast Anticancer Drug Screen. Data for the mlh1 strain (AID 171);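 further: 0% = growth of vehicle-treated control cultures of the same strain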; conditions: S. cerevisiae mlh1 strain growth inhibition, active compounds read high
Outline: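 Measured: yeast growth. Reference: vehicle-treated controls. Organism: strain with a defined alteration affecting DNA damage repair or cell cycle control, treated with compound.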

[12] = NCI Yeast Anticancer Drug Screen. Data for the sgs1 strain (AID 173);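 further: 0% = growth of vehicle-only control cultures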; conditions: S. cerevisiae sgs1 mutant, active compounds read high
Outline: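 Each compound was added to cultures of the altered yeast strain. Growth was recorded, and inhibition was derived by comparison with vehicle controls.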

[13] = NCI Yeast Anticancer Drug Screen. Data for the mlh1 rad18 strain (AID 175); conditions: S. cerevisiae mlh1 rad18 strain growth inhibition, active compounds read high
Outline: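 Genetically defined yeast (DNA repair-deficient) exposed to compounds; growth inhibition determined relative to vehicle.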

[14] = NCI Yeast Anticancer Drug Screen. Data for the rad18 strain (AID 177); conditions: S. cerevisiae rad18 mutant growth inhibition, active compounds read high
Outline: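 Vehicle-treated cultures served as the baseline for scoring compound-induced growth inhibition in DNA-repair-mutant yeast.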

[15] = at 5.0 µM (retest, dose inferred, filed as 0.5)
[16] = at 50.0 µM (retest, dose inferred, filed as 5.0)

Measured: growth inhibition

O=c1[nH]cc(F)c(=O)[nH]1
inactive: [1]; at 1.2 µM 2% | [1]; at 3.7 µM 14% | [1]; at 11.0 µM 39% | [2]; at 1.2 µM -1% | [2]; at 3.7 µM -1% | [2]; at 11.0 µM 9% | [2]; at 33.0 µM 34% | [2]; at 100.0 µM 64% | [3]; at 1.2 µM 4% | [3]; at 3.7 µM 31% | [4]; at 1.2 µM 2% | [4]; at 3.7 µM 17% | [4]; [15] 26% | [4]; at 11.0 µM 43% | [5]; at 1.2 µM 11% | [5]; at 3.7 µM 12% | [5]; [15] 26% | [5]; at 11.0 µM 14% | [5]; at 33.0 µM 14% | [5]; at 50.0 µM 53.7% | [5]; at 100.0 µM 9% | [6]; at 1.2 µM 1% | [6]; at 3.7 µM 10% | [6]; at 11.0 µM 17% | [6]; at 33.0 µM 54% | [7]; [15] 53% | [7]; at 50.0 µM 49.6% | [8]; at 1.2 µM 21% | [8]; at 3.7 µM 23% | [8]; at 11.0 µM 21% | [8]; at 33.0 µM 19% | [8]; at 100.0 µM 18% | [9]; at 1.2 µM 6% | [9]; at 3.7 µM 7% | [9]; [15] 2% | [9]; at 11.0 µM 5% | [9]; at 33.0 µM 19% | [9]; at 50.0 µM 44.6% | [9]; at 100.0 µM 3% | [10]; at 1.2 µM 1% | [10]; at 3.7 µM 17% | [10]; at 11.0 µM 58% | [11]; at 1.2 µM 4% | [11]; at 3.7 µM 8% | [11]; at 11.0 µM 23% | [12]; at 1.2 µM 10% | [12]; at 3.7 µM 44% | [13]; [15] 16% | [14]; at 1.2 µM 0% | [14]; at 3.7 µM 10% | [14]; at 11.0 µM 46% | [14]; at 33.0 µM 68%
active: [1]; at 33.0 µM 71% | [1]; at 100.0 µM 88% | [3]; at 11.0 µM 73% | [3]; at 33.0 µM 92% | [3]; at 100.0 µM 96% | [4]; at 33.0 µM 77% | [4]; [16] 89% | [4]; at 50.0 µM 93.2% | [4]; at 100.0 µM 91% | [5]; [16] 96% | [6]; at 100.0 µM 77% | [7]; [16] 95% | [9]; [16] 81% | [10]; at 33.0 µM 86% | [10]; at 100.0 µM 95% | [11]; at 33.0 µM 72% | [11]; at 100.0 µM 93% | [12]; at 11.0 µM 79% | [12]; at 33.0 µM 92% | [12]; at 100.0 µM 96% | [13]; [16] 86% | [13]; at 50.0 µM 89.2% | [14]; at 100.0 µM 86%
